Consider 13 molecules from PubChem BioAssay (NCI).

Some test systems named below: NCI-H23 lung; NCI-H322M lung; HOP-62 NSCLC; NCI-H460 lung; HOP-92 NSCLC; NCI-H522 lung; A549/ATCC NSCLC; 786-0 renal; COLO 205 colon; DU-145 prostate.
Experiment in all cases: NCI-60 one-dose screen, 48 h (100 = growth as untreated, 0 = no growth, -100 = all killed)
Holding throughout (settings): 10 µM unless noted

This is part of a sample that, as a whole, favours compounds with a hit. Of some 83,000 tested, about 20% had one in any assay.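 Single-dose data. Exposure time 48 hours. Values below 10 considered active.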 Values without a mark were called inactive. Active and inactive are the calls of the source.

For the molecule `COC(=O)[C@H]1CCCN1C(=O)[C@H]1CCCN1C(=O)[C@H](Cc1c[nH]c2ccccc12)NC(=S)Nc1cc(C(F)(F)F)cc(C(F)(F)F)c1`, the growth in the assay on NCI-H23 lung was 65.2%; with NCI-H322M lung, 78.4%; with HOP-62 NSCLC it was 74.5%; in the assay with NCI-H460 lung, 22.1%; in the assay on HOP-92 NSCLC, 88.8%; in the assay on NCI-H522 lung, 68.6%. For the same molecule, the growth with A549/ATCC NSCLC was 35%; in the assay on 786-0 renal, 58.3%; with COLO 205 colon, -34.8% (active); with DU-145 prostate, 64.6%.
Consider `CCN1C(=O)N(c2ccccc2)C2Nn3c(s/c(=C4\C(=O)N(C(C)C)c5ccccc54)c3=O)=NC21` (stereo not given), for which the growth in the assay with NCI-H23 lung is 104%; in the assay on NCI-H322M lung, 108%; with HOP-62 NSCLC, 98.5%; in the assay on NCI-H460 lung, 108%; in the assay on HOP-92 NSCLC it was 113%; in the assay with NCI-H522 lung it was 92.1%. Moreover, the growth in the assay with A549/ATCC NSCLC was 104%; in the assay on 786-0 renal, 101%; in the assay on COLO 205 colon, 111%; in the assay on DU-145 prostate, 120%.
Regarding `CN(O)c1nc(N(C)O)nc(N2CCOCC2)n1`, the growth in the assay on NCI-H23 lung is 66%; in the assay with NCI-H322M lung, 35.1%; in the assay with HOP-62 NSCLC, 34.5%; in the assay on NCI-H460 lung, 8.62% (active); in the assay on HOP-92 NSCLC, 52.4%; in the assay on NCI-H522 lung it was 31.4%. Besides, the growth is 33% in the assay with A549/ATCC NSCLC, 21% in the assay with 786-0 renal, 3.87% (active) with COLO 205 colon and 38.8% in the assay with DU-145 prostate.
Regarding `CCN(CC)CCCNc1ccnc2cc3ccccc3cc12`, the growth in the assay on NCI-H23 lung was 83.3%; in the assay on NCI-H322M lung, 76%; in the assay on HOP-62 NSCLC, -9.44% (active); in the assay with NCI-H460 lung it was 45.5%; in the assay with HOP-92 NSCLC, 55.6%; in the assay on NCI-H522 lung, 51.8%. Besides, the growth with A549/ATCC NSCLC is 46.6%; in the assay with 786-0 renal, 66.8%; in the assay on COLO 205 colon, 74.8%; in the assay with DU-145 prostate, 73.8%.
Regarding `CSc1nc2c(c(=O)[nH]1)N=C1c3ccccc3C(=O)C1C(c1ccccc1)N2` (stereo not given), the growth in the assay with NCI-H23 lung was 62%; in the assay on NCI-H322M lung it was 69.4%; in the assay with HOP-62 NSCLC it was 45.5%; in the assay on NCI-H460 lung it was 12.3%; with HOP-92 NSCLC it was 59.5%; in the assay with NCI-H522 lung, 82.2%. The growth in the assay on A549/ATCC NSCLC was 51.6%; with 786-0 renal it was 46%; in the assay on COLO 205 colon it was 33.5%; in the assay on DU-145 prostate it was 75.4%.
For the molecule `O=S1(=O)N(Cc2ccccc2)[C@@H](Cc2ccccc2)[C@H](O)[C@H](O)[C@H](Cc2ccccc2)N1Cc1ccccc1`, the growth in the assay on NCI-H23 lung is 1.32% (active); in the assay with NCI-H322M lung, 12.6%; in the assay on HOP-62 NSCLC it was 18.4%; in the assay on NCI-H460 lung it was -44.8% (active); in the assay with HOP-92 NSCLC it was 4.2% (active); in the assay with NCI-H522 lung it was 9.21% (active). Besides, the growth in the assay on A549/ATCC NSCLC was 6.12% (active); with 786-0 renal it was -1.43% (active); in the assay with COLO 205 colon it was -0.273% (active); in the assay on DU-145 prostate it was -23.4% (active).
With `CN1CCN(Cc2ccc(C(=O)Nc3cncc(C#Cc4cnc(N)c5ccccc45)c3)cc2C(F)(F)F)CC1`, the growth was -41.8% (active) with NCI-H23 lung; -31.5% (active) in the assay with NCI-H322M lung; -48.4% (active) in the assay with HOP-62 NSCLC; -80.8% (active) in the assay on NCI-H460 lung; 45.2% in the assay on HOP-92 NSCLC; -54.3% (active) in the assay on NCI-H522 lung. Besides, the growth in the assay on A549/ATCC NSCLC was -67.8% (active); with 786-0 renal, -82.1% (active); in the assay with COLO 205 colon, -50.9% (active); in the assay on DU-145 prostate, -87.2% (active).
Consider `O=C(CCc1nnc2sc(COc3ccccc3)nn12)c1nc2ncccc2[nH]1`, for which the growth in the assay on NCI-H23 lung was 85.4%; with NCI-H322M lung, 91.9%; in the assay with HOP-62 NSCLC, 90.7%; in the assay on NCI-H460 lung, 93.3%; in the assay on HOP-92 NSCLC, 93.6%; in the assay on NCI-H522 lung it was 79.4%. Besides, the growth is 107% in the assay with A549/ATCC NSCLC, 108% with 786-0 renal, 107% in the assay with COLO 205 colon and 106% with DU-145 prostate.
As to `COc1cc(/C=C2\CN(S(=O)(=O)c3ccccc3)C/C(=C\c3cc(CN4CCCC4)c(O)c(OC)c3)C2=O)cc(CN2CCCC2)c1O`, the growth with NCI-H23 lung is -57.8% (active); in the assay with NCI-H322M lung it was 21.4%; in the assay with HOP-62 NSCLC it was -4.65% (active); with NCI-H460 lung, -30.7% (active); with HOP-92 NSCLC, -11.3% (active); with NCI-H522 lung, -26.3% (active). In addition, the growth is 19.9% in the assay with A549/ATCC NSCLC, 4.02% (active) in the assay with 786-0 renal, -30.4% (active) in the assay with COLO 205 colon and -16.7% (active) in the assay on DU-145 prostate.
With `CCN(CCO)CCNc1ccc(C)c2sc3cc(Cl)ccc3c(=O)c12`, the growth was 59.6% with NCI-H23 lung; 47% with NCI-H322M lung; 38.5% in the assay on HOP-62 NSCLC; -75.9% (active) in the assay on NCI-H460 lung; 4.54% (active) in the assay with HOP-92 NSCLC; 50.2% in the assay with NCI-H522 lung. For the same molecule, the growth is 24.6% with A549/ATCC NSCLC, -60.1% (active) in the assay with 786-0 renal, -80.9% (active) in the assay with COLO 205 colon and 16.9% with DU-145 prostate.
As for `CN1C(=O)N(C)C2C1NN=c1s/c(=C\c3ccc(Cl)cc3Cl)c(=O)n12` (stereo not given), the growth is 29% with NCI-H23 lung; 38.3% in the assay with NCI-H322M lung; 54.3% in the assay with HOP-62 NSCLC; 3.01% (active) in the assay on NCI-H460 lung; 97.6% with HOP-92 NSCLC; 17.5% in the assay with NCI-H522 lung. Also, the growth with A549/ATCC NSCLC was 25.1%; in the assay with 786-0 renal, 24%; in the assay on COLO 205 colon, 1.82% (active); with DU-145 prostate it was 5.98% (active).
Take `O=c1c(-c2nc3ccccc3[nH]2)cc2ccccc2n1Cc1cn(Cc2ccc(F)cc2)nn1`: the growth with NCI-H23 lung is 23.5%; in the assay with NCI-H322M lung, 19.4%; with HOP-62 NSCLC it was 21.4%; with NCI-H460 lung, -10.7% (active); in the assay on HOP-92 NSCLC it was 34.9%; with NCI-H522 lung, 19.5%. Moreover, the growth was 11.4% in the assay with A549/ATCC NSCLC, -23.2% (active) with 786-0 renal, 18.2% in the assay on COLO 205 colon and -23.5% (active) in the assay with DU-145 prostate.
As to `CC1CCCCN1CCCNC(=O)c1ccc2c(c1)sc1nc(-c3ccc(F)cc3)cn12` (stereo not given), the growth with NCI-H23 lung was 92.1%; in the assay on NCI-H322M lung, 107%; in the assay with HOP-62 NSCLC it was 90.9%; in the assay on NCI-H460 lung, 102%; in the assay on HOP-92 NSCLC, 83.1%; with NCI-H522 lung, 102%. The growth is 108% in the assay with A549/ATCC NSCLC, 78.8% in the assay with 786-0 renal, 98% in the assay with COLO 205 colon and 105% with DU-145 prostate.
